# Reference: PubChem BioAssay (NCI)
# Compounds without any hit were thinned out: in the full panel of roughly 83,000, 20% have a hit.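 96-well plates, one dose, 48 hours. Percent growth reported; active if below 10.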 A number with no mark means an inactive call. Activity calls are given as the source filed them.
# How the values were obtained:
# Assay in all cases: NCI-60 one-dose screen, 48 h (100 = growth as untreated, 0 = no growth, -100 = all killed)
# [1] = test system: DU-145 prostate; details: 10 µM unless noted
# [2] = test system: MDA-MB-231 breast; details: 10 µM unless noted
# [3] = test system: RXF 393 renal; details: 10 µM unless noted
# [4] = test system: SF-268 CNS; details: 10 µM unless noted
# [5] = test system: SF-295 CNS; details: 10 µM unless noted
# [6] = test system: SF-539 CNS; details: 10 µM unless noted
# [7] = test system: UACC-257 melanoma; details: 10 µM unless noted
# [8] = test system: M14 melanoma; details: 10 µM unless noted
# [9] = test system: HCT-15 colon; details: 10 µM unless noted
# [10] = test system: HT29 colon; details: 10 µM unless noted
# [11] = test system: SNB-75 CNS; details: 10 µM unless noted
# [12] = test system: SNB-19 CNS; details: 10 µM unless noted
# [13] = test system: U251 CNS; details: 10 µM unless noted
# [14] = test system: PC-3 prostate; details: 10 µM unless noted
# [15] = test system: SK-MEL-5 melanoma; details: 10 µM unless noted
# [16] = test system: UACC-62 melanoma; details: 10 µM unless noted
# [17] = test system: LOX IMVI melanoma; details: 10 µM
# [18] = test system: SK-MEL-28 melanoma; details: 10 µM unless noted
# [19] = test system: K-562 leukemia; details: 10 µM unless noted
# [20] = test system: MALME-3M melanoma; details: 10 µM unless noted
Compound,growth [1],growth [2],growth [3],growth [4],growth [5],growth [6],growth [7],growth [8],growth [9],growth [10],growth [11],growth [12],growth [13],growth [14],growth [15],growth [16],growth [17],growth [18],growth [19],growth [20]
Cc1cccc(C)c1NC(=S)/N=C\c1c(O)[nH]c(=O)[nH]c1=O,111%,96.6%,108%,98%,97.9%,112%,81.8%,98.4%,107%,95.7%,85.1%,103%,96.8%,96%,96.3%,90.9%,98.2%,111%,–,–
C/C(O)=C(/C=N\C(=S)Nc1ccc(S(=O)(=O)Nc2nccs2)cc1)C(=O)Nc1ccccc1C,–,87%,97.7%,88.8%,104%,95.9%,109%,100%,102%,116%,89%,92.7%,84%,84.9%,93%,81.8%,92%,110%,93.7%,108%
CC(=O)Nc1ccc(/C=C2\SC(=S)N(/C=C(\C(C)=O)C(N)=O)C2=O)cc1,106%,98.9%,93%,96.2%,93.6%,92.5%,87.8%,81%,98.2%,97.4%,82.4%,100%,90.3%,78.5%,88.7%,87.6%,78.3%,93.4%,–,87.8%
Cc1c(Cl)cccc1N=C=S,112%,130%,91.9%,107%,93.9%,90.2%,92.7%,90.6%,107%,104%,70.6%,93.5%,106%,89.6%,–,97.4%,103%,132%,–,99%
CCOP(=O)(OCC)/C(=C\N1C(=O)CC(=O)NC1=S)C(=O)OC,–,93.6%,103%,101%,102%,109%,101%,99.2%,102%,111%,90.2%,98.6%,94.7%,97.8%,99%,98.6%,98.6%,107%,103%,102%
Cc1cc(CC(=O)NCCO)n(CCO)c(=O)c1,110%,109%,110%,101%,104%,107%,93%,103%,109%,98.3%,95.3%,103%,97.9%,104%,104%,105%,98.8%,118%,–,115%
Cc1ccccc1CC(N)C(=O)O (centres undefined),–,116%,137%,101%,99.6%,116%,109%,100%,117%,107%,91.4%,108%,102%,90.4%,117%,103%,106%,115%,115%,116%
OC(CCN1CCCCC1)(c1ccccc1)c1ccccc1,115%,105%,91.7%,104%,111%,117%,100%,99.2%,104%,96.1%,85.8%,110%,100%,96%,97.4%,106%,97.2%,112%,–,95.4%
CCOP(=O)(NC(c1ccccc1)c1ccccc1)OCC,–,106%,113%,104%,102%,115%,97.8%,105%,117%,107%,88.7%,102%,105%,82.6%,105%,114%,93.1%,106%,114%,89.7%
Cn1c(=O)c2nc3c(=O)n(C)c(=O)n(C)c3nc2n(C)c1=O,117%,109%,–,108%,107%,91.7%,–,97%,109%,109%,92.4%,92.3%,103%,97.4%,106%,94.4%,105%,122%,–,120%
Cc1cc2c3ccc(C)[n+](C)c3ccc2n1C,46.7%,33.6%,61.6%,19%,26.4%,67.5%,32.2%,92.7%,104%,39.9%,67.6%,30.6%,12.4%,8.69% (active),48.2%,78.9%,43.9%,86%,–,46.9%
Cc1nc(C)c(C(=O)O)cc1C(=O)O,–,108%,117%,116%,118%,95%,111%,114%,103%,109%,91.5%,109%,107%,99.7%,111%,105%,95.8%,112%,99.6%,105%
O=C(NCCc1ccccc1)/C(=C\c1ccc(Cl)cc1Cl)NC(=O)c1ccccc1,–,90.8%,92.8%,95%,99.5%,94.1%,96.6%,96.4%,98.4%,98.3%,83.4%,99.2%,97%,88.8%,96.4%,98.6%,92.7%,105%,122%,79.4%
CCCCn1cnc2c(=O)[nH]cnc21,–,98.4%,118%,110%,100%,104%,121%,103%,105%,104%,89.6%,96.9%,109%,94.2%,119%,95.7%,109%,107%,97.7%,158%
O=C1NC(=O)/C(=C\c2ccncc2)N1,–,99.1%,102%,97.6%,104%,92.7%,97.7%,92.6%,98.7%,99.7%,92%,101%,100%,96.3%,97.2%,95.8%,100%,101%,117%,103%
CCCCN(C(=O)CC)c1ccccc1,99.7%,105%,115%,98.6%,99.8%,100%,95.5%,91.8%,108%,100%,89.8%,99.9%,97.6%,103%,100%,99.2%,97.4%,104%,–,100%
C/C(O)=C(/C=N/C(=S)Nc1ccccc1)C(=O)Nc1ccccc1C,–,99.7%,104%,97.9%,105%,101%,91.2%,100%,96.7%,105%,92.4%,93.9%,95.4%,86.5%,93.9%,79.4%,94.4%,110%,100%,89.1%
